# High-throughput results deposited in PubChem by National Center for Advancing Translational Sciences (NCATS).
# Shown are actives, neighbours in structure and some others; about 5.4% of the full set was active somewhere.
# Vaccinia mCherry = qHTS for Stage-Specific Inhibitors of Vaccinia Orthopoxvirus: mCherry Reporter Primary qHTS; 310,000 compounds, 0.63% hits; Potency, µM (titrated, usually from 36.5 µM), inactives show at the top dose activity change, negative = inhibition, usual class: inhibitors; AID 720579, 2013; Vaccinia virus mCherry reporter infection, fluorescence; calls by dose curve; tested in A549 cells; further: nearly all actives have a fitted effect of over 35% in size
# Sm TGR block = qHTS Assay for the Inhibitors of Schistosoma Mansoni Peroxiredoxins; 360,000 compounds, 3% hits; Schistosoma mansoni thioredoxin glutathione reductase (TGR), Q962Y6; purified TGR, DTNB reduction, TNB absorbance 405 nm; AID 485364, 2010; Potency, µM (doses to about 114 µM), for inactives: at the highest dose activity change, negative = inhibition, usual class: inhibitors; active means well fitted inhibition curve with a large enough effect; inconclusive means small, poorly fitted or top-dose-only effect; inactive means no such curve, though single readings can be large or run the other way; further: nearly all actives have a fitted effect of over 60% in size
#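 TGR 20 nM + NADPH 100 uM (dispensed conc.), cpd preinc 15 min RT; start with NADPH (500 uM addition) then DTNB (15 mM addition). Kinetic TNB absorbance, 405 nm filter. Four-parameter Hill fit across titration.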
# Vaccinia Venus = qHTS for Stage-Specific Inhibitors of Vaccinia Orthopoxvirus: Venus Reporter Primary qHTS; Vaccinia virus Venus reporter expression, fluorescence; Potency, µM (titrated, usually from 36.5 µM), without a hit: at the top dose activity change, negative = inhibition, usual class: inhibitors; 330,000 compounds, 0.46% hits; AID 720580, 2013; calls by dose curve; tested in A549 cells; further: nearly all actives have a fitted effect of over 30% in size
# FMDV inh = High Throughput Screening for Foot and Mouth Disease Virus Antivirals. FMDV antiviral cell-based qHTS. Potency, µM (series often up to 57.9 µM), without a hit: top-dose activity change, negative = inhibition, actives largely listed as inhibitors. 410,000 compounds, 1.2% hits; calls by dose curve; tested in HEK293T cells; further: read-out not given here; nearly all actives have a fitted effect of over 45% in size
# Lassa entry inh = qHTS for Inhibitors of binding or entry into cells for Lassa Virus; Lassa virus pseudotype entry inhibition, cell reporter; Potency, µM (highest dose often 37.9 µM), without a hit: top-dose activity change, negative = inhibition, usual class: inhibitors; 300,000 compounds, 1.2% hits; AID 540256, 2011; calls by dose curve; tested in HEK293 cells; further: nearly all actives have a fitted effect of over 50% in size
# MARV entry inh = qHTS for inhibitors of binding or entry into cells for Marburg Virus. Marburg virus pseudotyped entry inhibition, cell reporter. Potency, µM (titrated, usually from 37.8 µM), inactives show top-dose activity change, negative = inhibition, actives largely listed as inhibitors. 300,000 compounds, 1.8% hits; calls by dose curve; tested in HEK293 cells
# An asterisk follows results filed as active; i = inactive; ? = inconclusive; . = no result shown; ! = not confirmed by another sample; [ ] = remark or other dose. On the % scale 0 is the no-effect control and ±100 the full control effect; potency means the concentration at half of the fitted maximal effect.
SMILES,Vaccinia mCherry,Sm TGR block,Vaccinia Venus,FMDV inh,Lassa entry inh,MARV entry inh
O=S(=O)(CCN1CCCCC1)Oc1ccc(Cl)cc1Cl,-15%,0.45µM*,?,15%,7%[46.1 µM],14%[46.1 µM]
O=C1CS/C(=N/N=C/c2ccco2)N1Cc1ccc(F)cc1,.,25µM*,.,5%,.,.
CCOc1ccc(CNC(=O)C2CCN(S(=O)(=O)c3cn(C)cn3)CC2)cc1,-15%,3%,-13%,-5%,0%[46.1 µM],.
CCN(CC)c1ccc(S(=O)(=O)Nc2cc(Cl)ccc2Cl)cc1NC(=S)NC(=O)C1CCCC1,-23%,-1%,-23%,0%,-5%,?
O=S(Cc1ccc(Br)cc1)Cc1nnc(SCc2ccc(Br)cc2)n1-c1ccccc1 (stereo unspecified),?,3%,?,16µM*,?,?
Cc1cc(/C=C2/C(=O)NN(c3ccccc3)C2=O)c(C)n1-c1ccc(O)cc1,-19%,-1%,-27%,18µM*,?,7.1µM*
COc1ccccc1N1CCN(Cc2ccc(Br)o2)CC1,.,4%,.,3%,0%,-1%
CC(=O)CCc1oc2ccc([N+](=O)[O-])cc2c1-c1ccc(C)o1,-9%,20µM*,-1%,-5%,2%,-12%[46.1 µM]
CCCN(CCC)CCNC(=O)c1cc2c(-c3ccc(Cl)cc3)nn(C)c2s1,?,-2%,?,?,1%[46.1 µM],4µM*
Cc1cc(C(=O)CS(=O)(=O)c2ccc(F)cc2)cc(C)c1OC(=O)N(C)C,-30%,-2%,-26%,0%,?,?
COC(=O)C1C(c2ccc(OC)c(OC)c2)NC(c2ccc(OC)c(OC)c2)C(C(=O)OC)S1(=O)=O (stereo unspecified),-4%,20µM*,-3%,.,-1%,-1%
O=C1c2[nH]nc(-c3ccccc3O)c2C(c2ccc(Cl)cc2)N1Cc1ccco1 (stereo unspecified),?,10%,?,-21%,?,-23%[46.1 µM]
COc1ccc(S(=O)(=O)Oc2ccc(C(=S)N3CCOCC3)cc2OC)cc1,-22%,-17%,-13%,?,-21%,?
COc1ccc(Nc2cc(O)c3ncccc3c2)cc1,.,-35%,.,.,.,.
CN(Cc1ccco1)C(=O)Cn1cc(S(=O)(=O)N2CCCC2)c(S(=O)(=O)N2CCCC2)c1,-20%,35µM*,-9%,2%,-1%[46.1 µM],-15%[46.1 µM]
COc1cccc2cc(C(=O)NCc3ccco3)c(=Nc3ccc(C(=O)O)cc3)oc12,7.9µM*,-4%,10µM*,.,4%,8%
Cc1cccc(N2CCN(C(=O)c3c4c(nc5ccccc35)C(=O)N(C3CCCCC3)C4)CC2)c1C,-20%,3%,-16%,0%,?,.
CSc1ccc(C2c3c(-c4ccccc4O)n[nH]c3C(=O)N2Cc2ccncc2)cc1 (stereo unspecified),?,-5%,-29%,-5%,?,?
CC1=CC[C@@H](C)O[C@@]2(C1)C(=O)Nc1cccc(Br)c12,.,.,.,.,?,-15%[14.2 µM]
COC(=O)C1=C(C)NC(C)=C(C(=O)OCCN(C)Cc2ccccc2)C1c1cccc([N+](=O)[O-])c1 (stereo unspecified),-8%,-2%,-16%,?,7.3µM*!,16µM*
Cc1ccc2cc3cc(C(=O)NCCCN4CCCCCC4)oc3nc2c1,i,32µM*,4%,-12%,-1%,-3%[46.1 µM]
CC(=O)c1ccc(-c2ccc3c4c(ccc3c2)OC(CNC(=O)C(C)N2CCOCC2)C4)s1 (stereo unspecified),-17%,.,-18%,2%,.,.
C/C1=C\[C@@H](C)C/C=C/[C@H]2[C@@H]3O[C@]3(C)[C@@H](C)[C@H]3[C@H](Cc4c[nH]c5ccccc45)NC(=O)[C@]32C(=O)/C=C/C(=O)[C@@H]1O,?,-2%,?,32µM*,.,.
CC(C)(C)NC(=O)CSc1ncnc2c1nnn2Cc1ccccc1Cl,-9%,0%,-5%,?,18µM*,?
O=C(Nc1ccccc1C(F)(F)F)c1ccc2oc(=O)c(S(=O)(=O)c3ccc(F)cc3)cc2c1,-25%,1%,-17%,28µM*,-12%[46.1 µM],2%[46.1 µM]
SMILES,Vaccinia mCherry,Sm TGR block,Vaccinia Venus,FMDV inh,Lassa entry inh,MARV entry inh
C=C1CC2(CC(c3ccccc3)OC(c3ccccc3)C2)OC1=O (stereo unspecified),11µM*,.,?,22µM*,?,?
COc1cc(CN2CCCC(c3nc(-c4ccncc4)ncc3-c3ccccc3)C2)ccc1O (stereo unspecified),-12%,.,0%,-10%,.,.
CCN1CCN(CCCNC(=O)CS(=O)(=O)Cc2nc(-c3cccc(OC)c3)oc2C)CC1,-1%,-17%,-12%,-6%,11%[46.1 µM],2%[46.1 µM]
CCC(C)[C@H](NC(=O)[C@@H]1CSC2c3ccccc3C(=O)N21)C(=O)NCc1ccco1 (stereo partly specified),i,45µM*,-4%,-10%,-5%[46.1 µM],-14%[46.1 µM]
Cc1c2cnn(CC(=O)N3CCN(c4ccc(F)cc4)CC3)c(=O)c2c(C)n1Cc1ccccc1F,1%,3%,2%,?,-6%[46.1 µM],1%[46.1 µM]
Cc1ccc2oc(C(=O)Nc3c(C(=O)Nc4ccccc4)oc4ccccc34)cc(=O)c2c1,-9%,5%,4%,?,-7%[46.1 µM],6%[46.1 µM]
CCOC(=O)c1cc(-c2ccc(OC)cc2)n(CCC(=O)Nc2cccc(C(C)=O)c2)c1C,-1%,-1%,-7%,-9%,-17%[46.1 µM],.
Cc1cccc(NS(=O)(=O)c2ccc3c(c2)[C@H]2C=CC[C@H]2[C@@H](c2ccc(F)cc2)N3)c1,1%,-4%,-8%,8%,1%[46.1 µM],-4%[46.1 µM]
CCOC(=O)C1=C(CS(=O)(=O)c2cccc(C(F)(F)F)c2)NC(=O)NC1c1cccc(OC)c1 (stereo unspecified),-11%,2%,-10%,-17%,-2%[46.1 µM],?
Cc1ccc(C(=O)SC2=NCCS2)cc1,-23%,-6%,-16%,35µM*,4%,12%
CCOc1ccc(C2C(C(=O)/C=C/c3ccco3)=C(O)C(=O)N2CCN2CCOCC2)cc1OC (stereo unspecified),10%,5µM*,3%,13%,-8%,25%[46.1 µM]
CC(C)NC(=O)CSc1nc2ccccc2c(=O)n1Cc1ccc(C(=O)NC(C)C)cc1,-2%,11%,-6%,-12%,22%[46.1 µM],.
O=C(Nc1ccccc1)c1ccc(Nc2c([N+](=O)[O-])cc([N+](=O)[O-])c3ccccc23)cc1,?,7%,?,?,-27%,?
CN(C)C1=NC(=O)/C(=C/c2ccc(-c3ccc(S(N)(=O)=O)cc3)o2)S1,.,32µM*,.,.,.,.
Cc1c(C(=O)NCC(C)(C)N2CCOCC2)cnn1-c1nccc(-c2cccs2)n1,-12%,.,-9%,-6%,.,.
C[C@H]1CC[C@H]2C(=O)O[C@H](CO)CN2[C@H]1c1ccc(Br)cc1,.,.,.,.,?,-20%[14.2 µM]
O=C(CCCN1CCC(O)(c2cccc(C(F)(F)F)c2)CC1)c1ccc(F)cc1,i,-14%,-7%,-20%,?,11µM*
Cc1ccc2c(CC(=O)Nc3c(C(=O)Nc4cccc(Cl)c4)oc4ccccc34)coc2c1C,-21%,3%,-20%,0%,3%[46.1 µM],14%[46.1 µM]
